Assay results taken from PubChem BioAssay (Tox21).
Records with an inconclusive call do not appear. Entries that show only a call come without a potency. Values without a mark were called inactive. The source made the active and inactive calls. The call rests on the fitted dose curve.

Molecular target: Beta-2 adrenergic receptor (Homo sapiens) (UniProt P07550)
Assay: Adrenergic beta2 receptor (ADRB2) small molecule agonists, cell-based qHTS assay (AID 1963593);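 further: CHO cells stably overexpressing human ADRB2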
Conditions: CHO-ADRB2 cells, cAMP HTRF, 30 min; series mostly up to 92.4 µM
Method in brief: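 CHO cells stably over-expressing ADRB2 were plated overnight at 37C, then dosed with compounds plus a stimulation mix containing 100uM IBMX and 25uM Ro-20-1724 for 0.5hr at room temperature. cAMP was measured by HTRF competition, 1hr.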

Sequence of Beta-2 adrenergic receptor (Homo sapiens) (P07550 whole entry, looked up): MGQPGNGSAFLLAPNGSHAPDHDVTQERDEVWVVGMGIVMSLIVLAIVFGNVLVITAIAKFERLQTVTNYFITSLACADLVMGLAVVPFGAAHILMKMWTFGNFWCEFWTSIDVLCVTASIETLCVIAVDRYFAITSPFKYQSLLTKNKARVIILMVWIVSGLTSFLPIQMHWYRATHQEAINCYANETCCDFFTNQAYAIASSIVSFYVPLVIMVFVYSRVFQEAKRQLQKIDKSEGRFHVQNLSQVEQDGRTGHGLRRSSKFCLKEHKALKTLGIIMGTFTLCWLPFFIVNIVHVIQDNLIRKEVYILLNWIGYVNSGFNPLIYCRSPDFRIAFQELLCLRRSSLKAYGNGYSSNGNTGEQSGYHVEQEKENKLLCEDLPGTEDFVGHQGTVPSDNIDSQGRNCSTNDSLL

| Structure (SMILES) | Potency | activation |
| --- | --- | --- |
| C[C@]12CCC(=O)C=C1C=C[C@@H]1[C@@H]2CC[C@@]2(C)[C@H]1CC[C@@]21CCC(=O)O1 | inactive | – |
| Cc1cccc2c1cc1ccc3cccc4ccc2c1c34 | inactive | – |
| CCCCN(CCO)CCCC | inactive | – |
| Cc1cccc(C)c1NC(=O)C(C)N (stereo not given) | inactive | – |
| CC/C(=C(\c1ccc(O)cc1)c1ccc(OCCN(C)C)cc1)c1ccccc1 | inactive | – |
| Cc1cc(=O)c2c(O)c3c(O)cc(=O)c4c3c3c(cc(O)c1c23)C(C)(C)C=4O | – | 3.3% [at 19 µM] |
| O=C(Cl)c1ccc(Cl)cc1Cl | inactive | – |
| COc1nc(C)nc(N)n1 | inactive | – |
| C[C@]12CCC(=O)C=C1[C@@H]1C[C@@H]1[C@H]1[C@@H]3[C@@H]4C[C@@H]4[C@@]4(CCC(=O)O4)[C@@]3(C)CC[C@@H]12 | inactive | – |
| CCCCCCNC(=O)n1cc(F)c(=O)[nH]c1=O | inactive | – |
| C[C@H](CCC(=O)O)[C@H]1CC[C@H]2[C@@H]3C(=O)C[C@@H]4CC(=O)CC[C@]4(C)[C@H]3CC(=O)[C@]12C | inactive | – |
| Nc1ccn([C@@H]2O[C@H](CO)[C@@H](O)C2O)c(=O)n1 (stereo not given in full) | inactive | – |
| Nc1nc(N)c2nc(CNc3ccc(C(=O)N[C@@H](CCC(=O)O)C(=O)O)cc3)cnc2n1 | inactive | – |
| O=C(CN1CCNCC1)NC1CCCCC1 | inactive | – |
| C[C@@]12CCC[C@H]1[C@@H]1CC[C@H]3C[C@@H](O)CC[C@]3(C)[C@H]1CC2 | inactive | – |
| C=CC(=O)OCCC#N | inactive | – |
| CC(C)(C)c1ccc(C(=O)O)cc1 | inactive | – |
| CN1CCCN=C1/C=C/c1cccs1 | inactive | – |
| CC(C)(c1ccccc1)c1ccccc1 | inactive | – |
| Sc1nc(S)nc(S)n1 | inactive | – |
| CC(C)=CCCC(C)CCOC=O (stereo not given) | inactive | – |
| CCCCCC | inactive | – |
| Nc1c(Cl)cc(Cl)cc1[N+](=O)[O-] | inactive | – |

| Structure (SMILES) | Potency | activation |
| --- | --- | --- |
| CCCCOC(=O)CC#N | inactive | – |
| CC(C)Cc1ccc(CC(=O)O)cc1 | inactive | – |
| CC(C)CCOCc1ccccc1 | inactive | – |
| C[C@@H](N)C(=O)O | inactive | – |
| Cc1ccccn1 | inactive | – |
| C/C(CC(C)C)=N\O | inactive | – |
| CCOC(=O)/C=C/c1ccccc1 | inactive | – |
| C=Cc1ccncc1 | inactive | – |
| COc1ccnc2c1CCCCC2S(=O)c1nc2ccccc2[nH]1 (stereo not given) | inactive | – |
| O=C(Nc1ccc(C(=O)O)c(O)c1)c1ccccc1 | inactive | – |
| C[C@](N)(Cc1ccc(O)cc1)C(=O)O | – | 23.8% [at 8.39 µM] |
| Cc1cc(Cl)c(C)cc1Cl | inactive | – |
| CCCCCC(CO)CCC (stereo not given) | inactive | – |
| CCCCOC(=O)CO | inactive | – |
| SCCc1cnccn1 | inactive | – |
| CC(=O)c1c(C)c([N+](=O)[O-])c(C(C)(C)C)c([N+](=O)[O-])c1C | inactive | – |
| O=C(OCCOCCOCCOC(=O)c1ccccc1)c1ccccc1 | inactive | – |
| CCCCOc1ccc(N)cc1 | inactive | – |
| CC/C=C\CCCCCO | inactive | – |
| COc1ccc2cc(CCC(C)=O)ccc2c1 | inactive | – |
| Cc1cc(O)c(Cl)c(C)c1Cl | inactive | – |
| CCCCC(CC)COCCCN (stereo not given) | inactive | – |
